Source: PubChem BioAssay (NCATS)
For part of these data: Results with a measured potency or affinity are listed apart. The source made the active and inactive calls. How the calls were made is not given here. Bridge positions count the residues as written; N and C are the ends. Square brackets hold non-standard residues; d marks the D form. Peptide text beside a SMILES is read from it. * marks the point of attachment. Sta = CC(C)C[C@H](N)[C@@H](O)CC(=O)O; hArg = N=C(N)NCCCC[C@H](N)C(=O)O; Isovaleryl = CC(C)CC(=O)*; Mpa = O=C(O)CCS

What was measured:
[1] = Ebola virus entry assay, green fluorescence channel
[2] = Ebola virus entry assay, blue channel fluorescence
[3] = Ebola virus entry assay, ratio channel
[4] = Ebola virus entry assay, green channel fluorescence
[5] = Ebola virus entry assay, reporter ratio channel; Channel type: primary
[6] = Ebola virus entry assay, blue channel (ratio component)
Wherever efficacy is given: 0% is about no effect.

C(=C\c1ccccc1)/CN1CCN(C(c2ccccc2)c2ccccc2)CC1
inactive: efficacy [1] 12.5% | outcome [2] | outcome [3] | outcome [4] | outcome [5] | outcome [6]

O=Cc1ccc(O)c(O)c1O
inactive: efficacy [1] 43% | outcome [2] | outcome [3] | outcome [4] | outcome [5] | outcome [6]

O=C(O)C1CCC1
inactive: efficacy [1] -19% | outcome [2] | outcome [3] | outcome [4] | outcome [5] | outcome [6]

CC(=O)Nc1cccc(O)c1
inactive: efficacy [1] 28% | outcome [2] | outcome [3] | outcome [4] | outcome [5] | outcome [6]

N[C@@H](CSSC[C@H](N)C(=O)O)C(=O)O
inactive: efficacy [1] -14.5% | outcome [2] | outcome [3] | outcome [4] | outcome [5] | outcome [6]

CC(=O)N1C[C@H](O)C[C@H]1C(=O)O
inactive: efficacy [1] 24.5% | outcome [2] | outcome [3] | outcome [4] | outcome [5] | outcome [6]

COc1cc(C(=S)N2CCOCC2)ccc1O
inactive: efficacy [1] -16.3% | outcome [2] | outcome [3] | outcome [4] | outcome [5] | outcome [6]

O=C(NOCC1CC1)c1ccc(F)c(F)c1Nc1ccc(I)cc1Cl
active: AC50 [2] 7.94 µM | AC50 [3] 15.8 µM | AC50 [5] 15.8 µM
inactive: efficacy [1] 18.5% | outcome [4] | outcome [6]

CC(=O)OCC(=O)[C@@]1(O)CCC2C3CCC4=CC(=O)CC[C@]4(C)C3[C@@H](O)C[C@@]21C (stereo not given in full)
inactive: efficacy [1] -12.5% | outcome [2] | outcome [3] | outcome [4] | outcome [5] | outcome [6]

CN(C)CCC(c1ccccc1)c1ccccn1 (stereo not given)
inactive: efficacy [1] 12.6% | outcome [2] | outcome [3] | outcome [4] | outcome [5] | outcome [6]

O=C(O)c1cccnc1Nc1cccc(C(F)(F)F)c1
inactive: efficacy [1] -25.4% | outcome [2] | outcome [3] | outcome [4] | outcome [5] | outcome [6]

CCOCC(O)COc1ccc(NC(=O)CC[S+](C)C)cc1 (stereo not given)
inactive: efficacy [1] -21.6% | outcome [2] | outcome [3] | outcome [4] | outcome [5] | outcome [6]

CCOC(=O)c1ccc(C#Cc2ccc3c(c2)C(C)(C)CCS3)nc1
inactive: efficacy [1] 24% | outcome [2] | outcome [3] | outcome [4] | outcome [5] | outcome [6]

CC1(C)CO[C@@H](CC(=O)O)CN1
inactive: efficacy [1] -12.4% | outcome [2] | outcome [3] | outcome [4] | outcome [5] | outcome [6]

Cc1ccc(S(=O)(=O)NC(=O)NC2CCCC2)cc1
inactive: efficacy [1] -11.6% | outcome [2] | outcome [3] | outcome [4] | outcome [5] | outcome [6]

CN(C)CCCO[C@@H]1[C@H]2OC(C)(C)O[C@H]2O[C@@H]1C(O)CO (stereo not given in full)
inactive: efficacy [1] -11.8% | outcome [2] | outcome [3] | outcome [4] | outcome [5] | outcome [6]

NC(=O)CCCCC1CCSS1 (stereo not given)
inactive: efficacy [1] 19.1% | outcome [2] | outcome [3] | outcome [4] | outcome [5] | outcome [6]

NCCc1cnc[nH]1
inactive: efficacy [1] 13.4% | outcome [2] | outcome [3] | outcome [4] | outcome [5] | outcome [6]

C#CCN(C)Cc1ccccc1
inactive: efficacy [1] -14.7% | outcome [2] | outcome [3] | outcome [4] | outcome [5] | outcome [6]

CC(=O)Nc1ccc(S(=O)(=O)Nc2ccc([N+](=O)[O-])cc2)cc1
inactive: efficacy [1] -17.6% | outcome [2] | outcome [3] | outcome [4] | outcome [5] | outcome [6]

CC[N+](CC)(CC)CCOC(=O)C(C1CCCC1)C1CCCC1
inactive: efficacy [1] 39.4% | outcome [2] | outcome [3] | outcome [4] | outcome [5] | outcome [6]

Cc1cc(NC(=O)C2=C(O)c3ccccc3S(=O)(=O)N2C)no1
inactive: efficacy [1] -7.71% | outcome [2] | outcome [3] | outcome [4] | outcome [5] | outcome [6]

C[C@H]1COc2c(C3(N)CC3)c(F)cc3c(=O)c(C(=O)O)cn1c23
inactive: efficacy [1] 9.63% | outcome [2] | outcome [3] | outcome [4] | outcome [5] | outcome [6]

CC(C)Cc1ccc(C(C)C(=O)OCc2ccccn2)cc1 (stereo not given)
inactive: efficacy [1] -17.6% | outcome [2] | outcome [3] | outcome [4] | outcome [5] | outcome [6]

CC(C)(C)c1nnc(NS(=O)(=O)c2ccc(N)cc2)s1
inactive: efficacy [1] -23% | outcome [2] | outcome [3] | outcome [4] | outcome [5] | outcome [6]

NC(N)=NCCC[C@H](N)C(=O)O
inactive: efficacy [1] -16.3% | outcome [2] | outcome [3] | outcome [4] | outcome [5] | outcome [6]

CC(O)COc1ccccc1 (stereo not given)
inactive: efficacy [1] 11.7% | outcome [2] | outcome [3] | outcome [4] | outcome [5] | outcome [6]

C=CCSCC1Nc2cc(Cl)c(S(N)(=O)=O)cc2S(=O)(=O)N1 (stereo not given)
inactive: efficacy [1] -29.5% | outcome [2] | outcome [3] | outcome [4] | outcome [5] | outcome [6]

CNC1CCCN(c2c(F)cc3c(=O)c(C(=O)O)cn(C4CC4)c3c2OC)C1 (stereo not given)
inactive: efficacy [1] -29.7% | outcome [2] | outcome [3] | outcome [4] | outcome [5] | outcome [6]

O=c1[nH]c(=O)n([C@H]2C[C@H](O)[C@@H](CO)O2)cc1C(F)(F)F
inactive: efficacy [1] 18.2% | outcome [2] | outcome [3] | outcome [4] | outcome [5] | outcome [6]

CC1(C)S[C@@H]2[C@H](N=CN3CCCCCC3)C(=O)N2[C@H]1C(=O)O
inactive: efficacy [1] -47.1% | outcome [2] | outcome [3] | outcome [4] | outcome [5] | outcome [6]

CC(C)CC(=O)N[C@H](C(=O)N[C@H](C(=O)N[C@@H](CC(C)C)[C@@H](O)CC(=O)N[C@@H](C)C(=O)N[C@@H](CC(C)C)[C@@H](O)CC(=O)O)C(C)C)C(C)C (Isovaleryl-VV[Sta]A[Sta]-OH)
inactive: efficacy [1] -12.4% | outcome [2] | outcome [3] | outcome [4] | outcome [5] | outcome [6]

CCOC(=O)c1cccc(N)c1
inactive: efficacy [1] 16.6% | outcome [2] | outcome [3] | outcome [4] | outcome [5] | outcome [6]

CC1(C)OC[C@@H](COC(=O)CCc2ccc(OC[C@@H](O)CNCCNC(=O)N3CCOCC3)cc2)O1
inactive: efficacy [1] -15.7% | outcome [2] | outcome [3] | outcome [4] | outcome [5] | outcome [6]

CC1(C)[C@@H](OC(=O)CCC(=O)O)CC[C@]2(C)[C@H]3C(=O)C=C4[C@@H]5C[C@@](C)(C(=O)O)CC[C@]5(C)CC[C@@]4(C)[C@]3(C)CC[C@@H]12
inactive: efficacy [1] 12.7% | outcome [2] | outcome [3] | outcome [4] | outcome [5] | outcome [6]

CC(=O)N[C@H]1[C@H]([C@H](O)[C@H](O)CO)OC(C(=O)O)=C[C@@H]1N=C(N)N
inactive: efficacy [1] -18.6% | outcome [3] | outcome [4] | outcome [5] | outcome [6]
active: AC50 [2] 2.82 µM

NC(=O)[C@@H]1CSSCCC(=O)N[C@@H](CCCCN=C(N)N)C(=O)NCC(=O)N[C@@H](CC(=O)O)C(=O)N[C@@H](Cc2c[nH]c3ccccc23)C(=O)N2CCC[C@H]2C(=O)N1 ([Mpa][hArg]GDWPC-NH2; disulfide 1-7)
inactive: efficacy [1] 12.3% | outcome [2] | outcome [3] | outcome [4] | outcome [5] | outcome [6]

CCOC(=O)C(C)(C)Oc1ccc(Cl)cc1
inactive: efficacy [1] 22.6% | outcome [2] | outcome [3] | outcome [4] | outcome [5] | outcome [6]

C[C@@]12CCC[C@H]1[C@@H]1CC[C@H]3C[C@@H](O)CC[C@]3(C)[C@H]1CC2
inactive: efficacy [1] -12.6% | outcome [2] | outcome [3] | outcome [4] | outcome [5] | outcome [6]

CC(=O)O[C@H]1CC[C@@]2(C)C(=CC[C@@H]3[C@@H]2CC[C@]2(C)C(C(C)=O)=CC[C@@H]32)C1
inactive: efficacy [1] -13.1% | outcome [2] | outcome [3] | outcome [4] | outcome [5] | outcome [6]

CN(C(=O)c1c(O)c2ccccc2n(C)c1=O)c1ccccc1
inactive: efficacy [1] -16% | outcome [2] | outcome [3] | outcome [4] | outcome [5] | outcome [6]

Oc1cccc2[nH]ccc12
inactive: efficacy [1] 14.5% | outcome [2] | outcome [3] | outcome [4] | outcome [5] | outcome [6]

CCCc1nc(C)c2c(=O)[nH]c(-c3cc(S(=O)(=O)N4CCN(CC)CC4)ccc3OCC)nn12
inactive: efficacy [1] 25.4% | outcome [2] | outcome [3] | outcome [4] | outcome [5] | outcome [6]

CCCCCCCCCCCCOS(=O)(=O)O
inactive: efficacy [1] -26.4% | outcome [2] | outcome [3] | outcome [4] | outcome [5] | outcome [6]

CCOc1ccccc1C(N)=O
inactive: efficacy [1] -14.9% | outcome [2] | outcome [3] | outcome [4] | outcome [5] | outcome [6]

CC[N+]1(CC)CCC(=C(c2ccccc2)c2ccccc2)C1C (stereo not given)
inactive: efficacy [1] 13% | outcome [2] | outcome [3] | outcome [4] | outcome [5] | outcome [6]

Cc1ccc(O)cc1
inactive: efficacy [1] -17.7% | outcome [2] | outcome [3] | outcome [4] | outcome [5] | outcome [6]

CCCCCCCCCCCCCCC[C@H](O)[C@@H](N)CO
inactive: efficacy [1] 25.9% | outcome [2] | outcome [3] | outcome [4] | outcome [5] | outcome [6]

O=C(O)CCC(=O)Nc1ccc(S(=O)(=O)Nc2nccs2)cc1
inactive: efficacy [1] -34.8% | outcome [2] | outcome [3] | outcome [4] | outcome [5] | outcome [6]

Nc1nc2ncc(CNc3ccc(C(=O)N[C@@H](CCC(=O)O)C(=O)O)cc3)nc2c(=O)[nH]1
inactive: efficacy [1] 12.4% | outcome [2] | outcome [3] | outcome [4] | outcome [5] | outcome [6]
